Experimental data reported in PubChem BioAssay (Tox21).
Results filed as inconclusive are left out. Where a call stands in place of a potency, no number is given. The source made the active and inactive calls. Unless noted, the call rests on the fitted dose curve; in most records, active means well fitted curve in the direction sought with a large enough effect in the repeat runs; inconclusive means weak or mixed curves; inactive means no such curve, though single readings can be large; an effect the other way counts as inactive or inconclusive.

Key:
[1] = qHTS assay to identify aromatase inhibitors - cell viability counter screen (AID 743084);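 further: cells stimulated with testosterone during compound exposure; nearly all actives have a fitted effect of over 55% in size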; further: potency means the concentration at half of the fitted maximal effect
[2] = target: Aryl hydrocarbon receptor (Homo sapiens) (UniProt P35869); assay: qHTS assay to identify small molecule that activate the aryl hydrocarbon receptor (AhR) signaling pathway (AID 743085); further: nearly all actives have a fitted effect of over 15% in size; further: potency means the concentration at half of the fitted maximal effect;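 on activation: HG2L7.5c1 human HepG2 liver cells with stably integrated DRE-driven firefly reporter; series mostly up to about 70 µM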
Aryl hydrocarbon receptor (Homo sapiens), sequence (P35869 whole entry, looked up): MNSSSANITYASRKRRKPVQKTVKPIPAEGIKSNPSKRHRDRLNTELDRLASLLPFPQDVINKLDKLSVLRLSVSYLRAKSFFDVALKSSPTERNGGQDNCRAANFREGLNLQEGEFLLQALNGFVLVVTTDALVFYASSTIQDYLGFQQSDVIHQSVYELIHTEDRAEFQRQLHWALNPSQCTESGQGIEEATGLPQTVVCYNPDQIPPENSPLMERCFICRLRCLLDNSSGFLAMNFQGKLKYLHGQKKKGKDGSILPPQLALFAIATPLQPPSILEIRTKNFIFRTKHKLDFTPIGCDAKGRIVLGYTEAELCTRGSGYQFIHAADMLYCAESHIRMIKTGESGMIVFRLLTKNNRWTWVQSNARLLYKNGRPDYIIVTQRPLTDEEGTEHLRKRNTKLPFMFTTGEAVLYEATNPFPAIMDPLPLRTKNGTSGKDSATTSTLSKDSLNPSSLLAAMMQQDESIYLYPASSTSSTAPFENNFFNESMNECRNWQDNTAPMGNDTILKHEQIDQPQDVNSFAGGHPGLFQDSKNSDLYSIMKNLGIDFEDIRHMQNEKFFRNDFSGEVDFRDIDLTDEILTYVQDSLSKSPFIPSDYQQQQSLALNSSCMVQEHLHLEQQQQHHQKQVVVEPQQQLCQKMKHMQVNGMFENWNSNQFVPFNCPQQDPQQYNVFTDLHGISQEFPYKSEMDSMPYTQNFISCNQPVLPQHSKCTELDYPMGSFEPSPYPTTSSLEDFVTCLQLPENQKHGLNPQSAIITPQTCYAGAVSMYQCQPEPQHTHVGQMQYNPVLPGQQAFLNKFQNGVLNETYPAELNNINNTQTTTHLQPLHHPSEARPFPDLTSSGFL
In short: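 Measured in HG2L7.5c1 cells: CellTiter-Fluor signal (30 min incubation, 37C) for viability, then luciferase luminescence (30 min, room temperature). Compound contact time was 24 h at 37C, following a 5 h pre-incubation.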

[3] = qHTS assay to identify small molecule that activate the aryl hydrocarbon receptor (AhR) signaling pathway - cell viability counter screen (AID 743086);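 further: HepG2 liver cells carrying the AhR DRE luciferase reporter; series mostly up to about 70 µM; nearly all actives have a fitted effect of over 45% in size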
In short: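 HepG2-AhR-luc (HG2L7.5c1) cells, 4000/well, were preincubated 5 h at 37C, exposed to compound in qHTS format for 24 hr at 37C, then given CellTiter-Fluor for 30 min; viability was read as fluorescence in the reporter wells.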

[4] = qHTS assay for small molecule agonists of the antioxidant response element (ARE) signaling pathway - cell viability counter screen (AID 743203; calls by dose curve; further: nearly all actives have a fitted effect of over 55% in size; further: potency means the concentration at half of the fitted maximal effect)
In short: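 Seeded at 2,000 cells/well, ARE-bla HepG2 cells were incubated 5 hrs before compound addition. After 16 hrs of treatment at 37C with 5% CO2, CellTiter-Glo reagent was added and luminescence read 30 min later.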

[5] = qHTS assay for small molecule activators of the heat shock response signaling pathway - cell viability counter screen (AID 743209); further: nearly all actives have a fitted effect of over 50% in size
In short: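 First, HSE-bla HeLa cells were seeded at 1500 cells/well and kept overnight at 37 C. Next, compounds were pinned in and incubated 5 h. After the FRET substrate step, CellTiter-Glo was added and luminescence read 30 min later.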

[6] = qHTS assay to identify small molecule agonists of the peroxisome proliferator-activated receptor delta (PPARd) signaling pathway - cell viability counter screen (AID 743211); further: nearly all actives have a fitted effect of over 55% in size; further: potency means the concentration at half of the fitted maximal effect
In short: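 Following 5 h plating at 37 C and 5% CO2, PPARd UAS-bla HEK293H cells took up test compounds for 17 h. Viability was quantified by luminescence 30 min after CellTiter-Glo addition at room temperature.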

[7] = target: Peroxisome proliferator-activated receptor delta (Homo sapiens) (UniProt Q03181); assay: qHTS assay to identify small molecule agonists of the peroxisome proliferator-activated receptor delta (PPARd) signaling pathway (AID 743212; calls by dose curve)
Peroxisome proliferator-activated receptor delta (Homo sapiens), sequence (Q03181 whole entry, looked up): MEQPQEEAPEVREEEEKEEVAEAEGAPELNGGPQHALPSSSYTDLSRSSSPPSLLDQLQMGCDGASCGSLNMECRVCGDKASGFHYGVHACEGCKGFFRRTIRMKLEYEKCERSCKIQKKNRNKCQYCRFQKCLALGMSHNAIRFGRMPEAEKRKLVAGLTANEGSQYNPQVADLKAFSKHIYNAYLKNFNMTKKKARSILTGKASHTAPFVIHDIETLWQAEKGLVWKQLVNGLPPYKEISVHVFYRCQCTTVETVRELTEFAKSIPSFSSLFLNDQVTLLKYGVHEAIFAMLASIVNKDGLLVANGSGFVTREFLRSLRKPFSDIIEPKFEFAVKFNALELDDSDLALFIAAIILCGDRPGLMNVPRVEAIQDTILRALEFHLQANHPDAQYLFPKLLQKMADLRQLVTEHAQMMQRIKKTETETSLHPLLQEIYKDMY
In short: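 GeneBLAzer PPARd UAS-bla HEK293H cells (beta-lactamase reporter under UAS control), plated and rested 5 h at 37 C, then exposed to compounds in DMSO at 37 C; LiveBLAzer B/G FRET substrate added, 2 h room temperature, fluorescence read.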

[8] = qHTS assay to identify small molecule antagonists of the peroxisome proliferator-activated receptor delta (PPARd) signaling pathway - cell viability counter screen (AID 743213); further: nearly all actives have a fitted effect of over 50% in size
In short: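 Agonist-stimulated (L165041, 300 nM final) HEK293H PPARd UAS-bla cells are exposed to compounds for 17 h at 37 C, and ATP-based luminescence (CellTiter-Glo) from the same wells reports cytotoxicity.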

[9] = target: Peroxisome proliferator-activated receptor delta (Homo sapiens) (UniProt Q03181); assay: qHTS assay to identify small molecule antagonists of the peroxisome proliferator-activated receptor delta (PPARd) signaling pathway (AID 743215; active means well fitted inhibition curve with a large enough effect in the signal ratio in the repeat runs, not every such curve was filed as active; the % refers to the signal ratio; further: series mostly up to about 62 µM)
In short: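 Inhibition of L165041-driven (300 nM final) PPARd signaling is scored in HEK293H UAS-bla cells. Exposure lasts 17 h at 37 C; beta-lactamase activity is then read by FRET substrate fluorescence after 2 h at room temperature.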

[10] = qHTS assay to identify small molecule agonists of the farnesoid-X-receptor (FXR) signaling pathway - cell viability counter screen (AID 743218); further: nearly all actives have a fitted effect of over 45% in size; further: potency means the concentration at half of the fitted maximal effect
In short: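 Cytotoxicity counter-screen run in parallel, same wells: FXR-UAS-bla HEK 293T cells dosed 16 h at 37 C, viability read by CellTiter-Glo luminescence after 30 min at room temperature.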

[11] = qHTS assay to identify small molecule antagonists of the farnesoid-X-receptor (FXR) signaling pathway - cell viability counter screen (AID 743221; active means well fitted cell-killing curve with a large enough effect in the repeat runs, not every such curve was filed as active; further: nearly all actives have a fitted effect of over 50% in size)
In short: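 Compound effects on cell number were measured as CellTiter-Glo luminescence in HEK 293T cells expressing FXR-UAS-bla, after 16 h at 37 C with 50 uM CDCA (final).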

[12] = target: Vitamin D3 receptor (Homo sapiens) (UniProt P11473); assay: qHTS assay to identify small molecule agonists of the vitamin D receptor (VDR) signaling pathway (AID 743222; calls by dose curve)
Vitamin D3 receptor (Homo sapiens), sequence (P11473 whole entry, looked up): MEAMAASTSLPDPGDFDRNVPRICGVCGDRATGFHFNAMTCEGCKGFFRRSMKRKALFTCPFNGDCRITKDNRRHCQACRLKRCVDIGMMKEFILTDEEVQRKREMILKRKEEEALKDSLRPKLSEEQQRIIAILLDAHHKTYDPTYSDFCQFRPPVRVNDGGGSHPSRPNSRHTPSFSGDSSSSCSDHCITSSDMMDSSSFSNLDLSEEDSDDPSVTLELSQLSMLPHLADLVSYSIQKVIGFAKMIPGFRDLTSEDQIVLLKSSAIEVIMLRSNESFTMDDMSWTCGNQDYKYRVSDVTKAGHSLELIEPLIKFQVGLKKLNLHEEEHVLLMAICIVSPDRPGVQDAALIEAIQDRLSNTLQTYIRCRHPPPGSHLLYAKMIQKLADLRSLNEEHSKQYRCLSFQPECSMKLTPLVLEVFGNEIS
In short: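 Quantitative HTS agonist-mode screen: compounds in DMSO were pin-transferred onto VDR-bla cells and incubated 16 h at 37C, 5% CO2. Reporter activity was detected with LiveBLAzer B/G FRET substrate after 2 h at room temperature.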

[13] = target: Vitamin D3 receptor (Homo sapiens) (UniProt P11473); assay: qHTS assay to identify small molecule antagonists of the vitamin D receptor (VDR) signaling pathway (AID 743223; active means well fitted inhibition curve with a large enough effect in the signal ratio in the repeat runs, not every such curve was filed as active; the % refers to the signal ratio)
In short: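 Beta-lactamase activity in VDR-bla cells is measured by FRET substrate fluorescence (2 h, room temperature) after cells spend 16 h at 37C with test compound and 3 nM final 1alpha,25-dihydroxyvitamin D3.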

[14] = target: Peroxisome proliferator-activated receptor gamma (Homo sapiens) (UniProt P37231); assay: qHTS assay to identify small molecule antagonists of the peroxisome proliferator-activated receptor gamma (PPARg) signaling pathway (AID 743191; calls by dose curve; further: series mostly up to about 63 µM; nearly all actives have a fitted effect of over 30% in size)
Peroxisome proliferator-activated receptor gamma (Homo sapiens), sequence (P37231 whole entry, looked up): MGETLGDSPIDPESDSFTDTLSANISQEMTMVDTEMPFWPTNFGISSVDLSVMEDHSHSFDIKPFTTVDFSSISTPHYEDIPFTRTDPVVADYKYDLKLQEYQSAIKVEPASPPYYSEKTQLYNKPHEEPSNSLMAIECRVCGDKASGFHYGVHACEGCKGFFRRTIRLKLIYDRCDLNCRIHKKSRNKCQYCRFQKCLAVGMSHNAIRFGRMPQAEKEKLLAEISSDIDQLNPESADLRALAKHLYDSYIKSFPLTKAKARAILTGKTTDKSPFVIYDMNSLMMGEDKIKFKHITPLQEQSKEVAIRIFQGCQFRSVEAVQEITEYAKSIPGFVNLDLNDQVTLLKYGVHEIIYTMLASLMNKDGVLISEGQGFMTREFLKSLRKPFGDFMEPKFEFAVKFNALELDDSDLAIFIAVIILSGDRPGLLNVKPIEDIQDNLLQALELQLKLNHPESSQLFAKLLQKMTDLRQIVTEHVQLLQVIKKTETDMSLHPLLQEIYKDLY
In short: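 GeneBLAzer PPARg UAS-bla HEK293H cells carrying a UAS-driven beta-lactamase reporter were plated at 3000 cells/well, preincubated 5 h at 37C, then given compound for 17 h at 37C; LiveBLAzer B/G FRET substrate was read after 1 h at room temperature.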

[15] = qHTS assay for small molecule activators of the heat shock response signaling pathway (AID 743210; active means well fitted activation curve with a large enough effect in the signal ratio in the repeat runs, with a control signal flat, not every such curve was filed as active; the % refers to the signal ratio; further: series mostly up to about 63 µM)
In short: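 HSE-bla HeLa cells (beta-lactamase reporter under heat shock response elements) were exposed to compounds for 5 h at 37 C, then loaded with LiveBLAzer B/G FRET substrate for 2.5 h at room temperature before fluorescence reading.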

[16] = target: Peroxisome proliferator-activated receptor gamma (Homo sapiens) (UniProt P37231); assay: qHTS assay to identify small molecule agonists of the peroxisome proliferator-activated receptor gamma (PPARg) signaling pathway (AID 743094; active means well fitted activation curve with a large enough effect in the signal ratio in the repeat runs, not every such curve was filed as active; the % refers to the signal ratio)
In short: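 Quantitative HTS agonist mode: stable HEK293H line with UAS-beta-lactamase reporter under PPARg control, 17 h compound exposure at 37C, fluorescence after 1 h FRET substrate loading at room temperature.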

[17] = qHTS assay to identify small molecule antagonists of the peroxisome proliferator-activated receptor gamma (PPARg) signaling pathway - cell viability counter screen (AID 743194); settings: Potency: co-treated with 50 nM rosiglitazone; further: nearly all actives have a fitted effect of over 55% in size
In short: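 PPARg-UAS-bla HEK293H cells were plated, rested 5 h at 37 C, then treated with compounds plus rosiglitazone (50 nM final) for 17 h at 37 C; viability was then read by CellTiter-Glo luminescence after 30 min at room temperature.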

[18] = qHTS assay for small molecule agonists of the antioxidant response element (ARE) signaling pathway (AID 743202; active means well fitted activation curve with a large enough effect in the signal ratio in the repeat runs, not every such curve was filed as active; the % refers to the signal ratio)
In short: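 Read-out: LiveBLAzer B/G FRET substrate fluorescence after 2 h at room temperature, following 16 h compound treatment at 37 C of HepG2 cells carrying an ARE-driven beta-lactamase reporter.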

[19] = target: Bile acid receptor (Homo sapiens) (UniProt Q96RI1); assay: qHTS assay to identify small molecule antagonists of the farnesoid-X-receptor (FXR) signaling pathway (AID 743217; active means well fitted inhibition curve with a large enough effect in the signal ratio in the repeat runs, not every such curve was filed as active; the % refers to the signal ratio)
Bile acid receptor (Homo sapiens), sequence (Q96RI1 whole entry, looked up): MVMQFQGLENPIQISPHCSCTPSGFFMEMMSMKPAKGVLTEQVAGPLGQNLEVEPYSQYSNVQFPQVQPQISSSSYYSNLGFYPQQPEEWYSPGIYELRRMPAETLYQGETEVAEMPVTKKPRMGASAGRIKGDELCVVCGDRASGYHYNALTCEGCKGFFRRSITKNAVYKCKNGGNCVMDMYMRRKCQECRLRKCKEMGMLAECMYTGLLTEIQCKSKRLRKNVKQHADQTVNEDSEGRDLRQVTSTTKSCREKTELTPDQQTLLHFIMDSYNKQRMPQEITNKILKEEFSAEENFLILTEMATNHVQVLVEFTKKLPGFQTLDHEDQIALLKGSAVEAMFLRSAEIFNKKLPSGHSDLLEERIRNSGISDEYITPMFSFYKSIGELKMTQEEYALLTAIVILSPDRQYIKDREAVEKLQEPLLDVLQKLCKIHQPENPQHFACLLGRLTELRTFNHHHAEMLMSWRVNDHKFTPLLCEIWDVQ
In short: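 Antagonist mode against 50 uM (final) chenodeoxycholic acid stimulation in FXR-bla HEK 293T cells, 16 h at 37 °C. Inhibition detected as reduced beta-lactamase activity via LiveBLAzer B/G FRET fluorescence after 2 h at room temperature.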

[20] = target: Bile acid receptor (Homo sapiens) (UniProt Q96RI1); assay: qHTS assay to identify small molecule agonists of the farnesoid-X-receptor (FXR) signaling pathway (AID 743220; active means well fitted activation curve with a large enough effect in the signal ratio in the repeat runs, not every such curve was filed as active; the % refers to the signal ratio)
In short: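 Beta-lactamase reporter under UAS control in GeneBLAzer FXR HEK 293T cells (5000/well) measured with LiveBLAzer FRET substrate after 2 h at room temperature. Compound exposure lasted 16 h at 37C.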

Structure (SMILES) | Potency [1] | Potency [2] | Potency [3] | Potency [4] | Potency [5] | Potency [6] | outcome [7] | Potency [8] | Potency [9] | Potency [10] | Potency [11] | outcome [12] | outcome [13] | Potency [14] | outcome [15] | Potency [16] | Potency [17] | Potency [18] | Potency [19] | outcome [20]
OC(c1ccc(Cl)cc1)(c1ccc(Cl)cc1)c1cccnc1 | inactive | inactive | inactive | 61.1 µM (active) | inactive | 54.9 µM (active) | inactive | inactive | inactive | inactive | inactive | inactive | inactive |  |  |  |  |  |  | 
CN1[C@@H]2CC[C@H]1CC(OC(=O)c1cc(Cl)cc(Cl)c1)C2 (some centres not stated) | inactive | inactive |  |  | inactive | inactive | inactive |  | inactive |  |  |  |  | inactive | inactive |  |  |  |  | 
O=C(NCc1cccnc1)Nc1ccc([N+](=O)[O-])cc1 | inactive |  | inactive | inactive | inactive | inactive |  | inactive |  | inactive | inactive |  |  |  | inactive | inactive | inactive | inactive |  | 
C/C(=C\c1ccccc1)[N+](=O)[O-] | 21.7 µM (active) | inactive |  | 15.4 µM (active) |  | 19.5 µM (active) |  |  |  | 13.8 µM (active) |  |  |  |  |  |  |  |  |  | 
c1cc2ccc3cccc4ccc(c1)c2c34 | inactive | inactive |  |  | inactive |  |  |  |  |  | inactive |  |  |  |  |  |  |  |  | 
COc1nn(C(=O)NS(=O)(=O)c2ccccc2OC(F)(F)F)c(=O)n1C | inactive |  | inactive | inactive | inactive | inactive | inactive | inactive | inactive | inactive | inactive | inactive | inactive | inactive | inactive | inactive | inactive |  | inactive | inactive
CCOC(=O)C(Cl)C(C)=O (configuration not stated) | inactive |  | inactive | inactive | inactive | inactive |  | inactive |  | inactive | inactive | inactive | inactive |  | inactive | inactive | inactive | inactive |  | 
C/C=C/C=O | inactive |  | inactive | inactive | inactive | inactive |  | inactive |  | inactive | inactive | inactive | inactive | inactive | inactive | inactive | inactive |  |  | 
ClCc1ccccc1 | inactive |  | inactive | inactive | inactive | inactive | inactive | inactive | inactive | inactive | inactive | inactive | inactive |  |  | inactive | inactive | inactive |  | 
O=C(Nc1ccccc1)Nc1cnns1 | inactive | 15.3 µM (active) |  | inactive | inactive | inactive | inactive |  | inactive |  |  | inactive |  | inactive | inactive | inactive | inactive |  | inactive | inactive
